# IMPase Li inh: cell-permeable IMPase inhibitors with lithium potentiation; CHO-M1 cells, IP1 TR-FRET (IP-One), carbachol + lithium; Potency, µM (highest dose often 59.4 µM), inactives show at the highest dose activity, negative = IMPase inhibition, most hits filed as inhibitors; 0.35% of 210,000 active;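 also: IP1 builds up when IMPase is blocked and the TR-FRET signal falls; potency is read from the fitted curve at half-maximal effect; plate controls were basal vehicle for no effect and high inhibitor control for full effect; nearly all actives have a fitted effect of over 50% in size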
#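 Readout is a homogeneous TR-FRET IP1 immunoassay (Ex 320, Em 665 and 620), where raised cytosolic IP1 lowers signal. Cells were CHO-M1 treated 30 min at 37C with test compounds plus a little lithium; AC50 values came from Hill-equation fitting.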
# HTT aggregate: inhibitors of mutant huntingtin aggregate formation in PC12 cells; AID 1688; 1.1% of 220,000 active; Potency, µM (series often up to 46.1 µM), for inactives: at the top dose activity change, negative = inhibition, most hits filed as inhibitors; PC12 HttQ103-GFP aggregates, Acumen cytometry, 40 h; also: potency is read from the fitted curve at half-maximal effect; % is scaled to controls: 0 for no effect and ±100 for the full control effect; nearly all actives have a fitted effect of over 60% in size
#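 PC12/HTTQ103-GFP, ecdysone-inducible; teb 100 nM; cpd qHTS titration; GFP aggregates read on laser cytometer, Ex 488/Em 500-530 nm.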
# HPGD block: inhibitors of human 15-hydroxyprostaglandin dehydrogenase (HPGD) | P15428 | purified HPGD, NADH fluorescence kinetic, PGE2 substrate | Potency, µM, without a hit: at the top dose activity change, negative = inhibition, most hits filed as inhibitors | 4.3% of 150,000 active; active = well fitted inhibition curve with a large enough effect, not every such curve was filed as active; inconclusive = small, poorly fitted or top-dose-only effect, or another doubt; inactive = no such curve, though single readings can be large or run the other way; also: potency is read from the fitted curve at half-maximal effect; % is scaled to controls: 0 for no effect and ±100 for the full control effect
#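 20 nM HPGD preincubated 15 min at room temperature with compound in 50 mM Tris-HCl pH 8, 0.01% Tween 20. Started with 1 mM NAD+ and 30 uM prostaglandin E2; NADH fluorescence (360/450 nm) read 5 times over 30-s intervals, last minus first.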
# ALDH1A1 inh: blocks purified human ALDH1A1 activity | P00352 | Purified ALDH1A1, NADH fluorescence, propionaldehyde substrate | Potency, µM (doses to about 75.3 µM), for inactives: at the highest dose activity, negative = inhibition, usual class: inhibitors | 7.3% of 220,000 active; active = well fitted inhibition curve with a large enough effect, not every such curve was filed as active; inconclusive = small, poorly fitted or top-dose-only effect, or another doubt; inactive = no such curve, though single readings can be large or run the other way;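 also: potency is read from the fitted curve at half-maximal effect; plate controls were no enzyme wells and a reference inhibitor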
# Target sequence (P00352 whole entry, looked up): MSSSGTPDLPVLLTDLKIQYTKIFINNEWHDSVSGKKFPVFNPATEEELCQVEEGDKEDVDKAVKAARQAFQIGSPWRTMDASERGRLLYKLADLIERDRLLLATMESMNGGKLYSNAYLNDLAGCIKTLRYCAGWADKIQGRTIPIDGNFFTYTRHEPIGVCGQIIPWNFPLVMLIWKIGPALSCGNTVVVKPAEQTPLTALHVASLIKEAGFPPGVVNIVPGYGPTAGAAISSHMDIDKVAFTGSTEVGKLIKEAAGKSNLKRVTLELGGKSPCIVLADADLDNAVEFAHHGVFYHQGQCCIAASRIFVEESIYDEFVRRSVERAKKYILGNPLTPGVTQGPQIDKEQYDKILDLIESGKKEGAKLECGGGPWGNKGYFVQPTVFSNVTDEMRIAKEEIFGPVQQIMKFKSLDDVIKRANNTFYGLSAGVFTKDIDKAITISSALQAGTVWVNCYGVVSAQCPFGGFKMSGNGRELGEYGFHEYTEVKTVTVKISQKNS
# IMPase inh: IMPase inhibition in cells; P97697; CHO-M1 cells, IP1 accumulation, HTRF TR-FRET ratio; inhibition (IP1 accumulation), % at 46.1 µM; 120,000 tested, under 10 active; active = well fitted curve in the direction sought with a large enough effect in the signal ratio, not every such curve was filed as active; inconclusive = small, poorly fitted or top-dose-only effect, or a change in a side signal; inactive = no such curve, though single readings can be large or run the other way; the % refers to the signal ratio;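 also: cells stimulated with carbachol in lithium chloride buffer; plate controls were DMSO basal wells for no effect and reference inhibitor wells for full effect; higher means more IMPase inhibition seen as more IP1 and lower FRET ratio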
# Target sequence (P97697 whole entry, looked up): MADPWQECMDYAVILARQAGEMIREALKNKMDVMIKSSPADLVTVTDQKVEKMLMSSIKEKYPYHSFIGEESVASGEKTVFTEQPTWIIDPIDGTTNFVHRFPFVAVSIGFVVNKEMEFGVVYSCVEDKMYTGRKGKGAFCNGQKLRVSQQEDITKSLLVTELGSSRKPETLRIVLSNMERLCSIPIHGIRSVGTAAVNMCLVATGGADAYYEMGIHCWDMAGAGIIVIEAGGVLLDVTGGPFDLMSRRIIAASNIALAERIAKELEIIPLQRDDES
#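 Carbachol-driven Gq signalling in CHO-M1 cells (2000/well) generates IP1. Compounds that block IMPase raise IP1 and so reduce the FRET signal from Eu-anti-IP1 and d2-IP1 after a 10 min room-temperature lysis.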
# HTT cytoprotect: cytoprotection in Huntington HTT-Q103 PC12 cell model; PC12 HTT-Q103 induced, cytoprotection, ATP luminescence, 40 h; Potency, µM (titrated, usually from 56.4 µM), for inactives: cytoprotection (ATP increase), usual class: activators; 0.14% of 230,000 active; also: potency is read from the fitted curve at half-maximal effect; % of control where 0% means no effect; nearly all actives have a fitted effect of over 45% in size
#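 ATP quantification (ATPlite) reports survival of PC12 cells in which tebufenozide, 100 nM final, switches on Htt exon 1 with 103 glutamines linked to GFP; compounds are titrated.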
# An asterisk follows results filed as active; ? = inconclusive; nt = not tested or not shown; [ ] = another dose, or the depositor's remark. A selection: hits, their analogues and other compounds. The true share with any hit is near 9.4%. Unless noted, calls follow the shape of the dose curve; as a rule, active = well fitted curve in the direction sought with a large enough effect; inconclusive = small, poorly fitted or top-dose-only effect, or another doubt; inactive = no such curve, though single readings can be large; an effect the other way counts as inactive or inconclusive.
SMILES,IMPase Li inh,HTT aggregate,HPGD block,ALDH1A1 inh,IMPase inh,HTT cytoprotect
Cc1oc(=O)c(NC(=O)c2ccc(Cl)cc2)cc1C(=O)c1ccccc1,22%[38.3 µM],?,32µM*,3.5µM*,4,?
Cc1ccc(OCCCCn2c(-c3ccc(Cl)cc3)nc3ccccc3c2=O)cc1,nt,nt,nt,nt,-2,nt
O=C(COc1ccc2oc3c(c2c1)CCCC3)Nc1ccc(Br)cc1,nt,nt,nt,nt,1,nt
Cc1ccc(NC(=O)Cn2cc(C(=O)C3CCCCC3)c3ccccc32)c(C)c1,nt,nt,nt,nt,-8,nt
C=Cc1c(C)/c2[n-]/c1=C\c1[n-]c(c(CC)c1C)/C=c1\[n-]c3c(c1C)C(=O)C(C(=O)[O-])C=3c1[n-]c(c(C)c1CCC(=O)[O-])\C=2.[Cu].[Na+].[Na+] (configuration not stated),68%,-11%,25µM*,?,nt,-130%
[N-]=[N+]=NC[C@@H]1O[C@@H](n2cnc3c(N)ncnc32)[C@@H]2O[C@@H]21,-1%,nt,-6%,-5%[13.5 µM],nt,-22%[10 µM]
Cn1c(=O)[nH]c(=O)c2c1nc(Br)n2CCCSc1nc2ccccc2o1,-3%[38.3 µM],12%,22µM*,?,7,-1%[10 µM]
CCCN1C(=O)S/C(=C\c2ccc(N3CCOCC3)cc2C)C1=O,5%[38.3 µM],3%,-11%,1.6µM*,2,-5%
CCOc1ccc(/C=C2/SC(=O)NC2=S)cc1,8%,-21%,13µM*,?,nt,-21%[10 µM]
CCn1ccnc1CN(C)Cc1cn(-c2cccc(C)c2)nc1-c1cccc(F)c1,25%,-5%,nt,20µM*,nt,-39%
Cc1ccc(S(=O)(=O)N[C@H]2COC(=O)C/C=C\[C@H](C)[C@@H](NS(=O)(=O)c3ccc(C)cc3)COC(=O)C/C=C\[C@@H]2C)cc1,nt,nt,nt,?,nt,9%[10 µM]
CC(C)C(NC(=O)C(CC(=O)O)NC(=O)C(CCCCN)NC(=O)C(N)CCCN=C(N)N)C(=O)NC(Cc1ccc(O)cc1)C(=O)O (configuration not stated),nt,0%,nt,nt,nt,-11%
Cc1sc2nc(SCC(=O)N3CCCC3)[nH]c(=O)c2c1C,28%[38.3 µM],-12%,18µM*,?,20,-16%
CC(C)[C@@H]1O[C@H](/C=C\c2ccccc2)OCC1(C)C,nt,nt,nt,nt,nt,-8%[10 µM]
O=C(Nc1ccc2c(c1)OCCO2)c1cc(-c2ccccn2)nc2ccc(Br)cc12,13µM*,2%[9.22 µM],nt,5%,nt,-25%[10 µM]
COc1ccc(NC(=S)N(CCCN2CCC(C)CC2)Cc2cccs2)cc1,15%,-2%,nt,20µM*,nt,-33%
CC1(C(=O)OCc2cc(=O)n3cc(Br)ccc3n2)CC1(Cl)Cl (configuration not stated),-27%,12%,nt,20µM*,nt,-21%
Cc1ccc(-n2nnnc2SCn2nnc3ccccc3c2=O)cc1,4%[38.3 µM],-13%,-24%,?,5,-6%
COc1ccc(N2C(=O)C3CCCCC3C2=O)cc1NC(=O)c1ccccc1 (configuration not stated),2%,10%[9.22 µM],nt,0.89µM*,nt,18%[10 µM]
CC(C)CN(C#N)c1nc(N2CCOCC2)nc(N2CCOCC2)n1,6%[38.3 µM],?,-11%,7.9µM*,15,-78%
Cc1ccc(S(=O)(=O)CCC#N)cc1,nt,5%[9.22 µM],nt,nt,nt,5%[10 µM]
Cc1cc(C2=NNC(=NC3CC3)SC2)c(C)n1Cc1ccco1,19%,?,-22%,20µM*,-3,-11%[10 µM]
O=C(c1ccc2c(c1)OCCCO2)N1CCCCC1,nt,18%[9.22 µM],nt,nt,nt,17%[10 µM]
O=[N+]([O-])c1cnc2ccccc2c1,-10%,6%,-1%,10µM*,nt,nt
CC(=O)c1cccc(NC(=S)NC(=O)c2ccc(C)cc2Cl)c1,18%,-22%[9.22 µM],nt,8.9µM*,nt,-23%
SMILES,IMPase Li inh,HTT aggregate,HPGD block,ALDH1A1 inh,IMPase inh,HTT cytoprotect
CC1CCC(NC(=O)N(CCCl)N=O)CC1 (configuration not stated),3%,-4%,-9%,13µM*,nt,2%
CN=C(c1ccco1)n1c(=S)nc(-c2ccco2)n(C)c1=S,-4%[38.3 µM],9%[9.22 µM],?,10µM*,2,-18%
CCOC(=O)CCCNC(=O)N1CCc2nc(-c3ccc(OC)cc3C)c3c(c2C1)CO[C@@H](c1ccccc1)C3,-6%,nt,-4%,?,nt,-12%[10 µM]
CC1CCC(C(C)C)[C@H](O)C1 (some centres not stated),-2%,nt,-11%,-2%,nt,-28%
Cc1cc(OCC(=O)Nc2ccc(C(=O)OC3CCCCC3)cc2)cc(C)c1Cl,nt,nt,nt,nt,-3,nt
COc1ccc(-c2csc(Nc3ccc(C)cn3)n2)cc1,-1%,22%[9.22 µM],nt,24µM*,nt,16%[10 µM]
Nc1nc(Nc2ccccc2)nc(N2CCOCC2)c1[N+](=O)[O-],5%,-11%,-7%,13µM*,nt,19%[10 µM]
CCOC(=O)c1ccc(-c2c(C(=O)OCC)oc3cc(O)c(CC)cc3c2=O)o1,37%[38.3 µM],5.6µM*,-17%,10µM*,10,-29%[0.074 µM]
CN=c1scc(C)n1/N=C/c1cc(Br)c(O)c(OC)c1,15%,5%,nt,?,nt,-44%
O=C(c1sccc1Cl)N1CCN(Cc2ccc3c(c2)OCO3)CC1,nt,-27%[9.22 µM],nt,?,nt,-3%[10 µM]
O=C(O)c1ccc(N2CC3CC(C2)c2cccc(=O)n2C3)c(NC(=S)Nc2ccc(Cl)cc2Cl)c1 (configuration not stated),-4%,-7%,nt,16µM*,nt,-37%
CCc1ccc(C2CC(=O)Nc3cc4c(cc32)OCO4)cc1 (configuration not stated),nt,nt,nt,nt,3,nt
CCCCCCCCCCCCCCCCCCO,6%,-5%,-8%,11%,nt,?
Brc1ccccc1OCCCCn1cnc2ccccc21,11%,?,nt,-5%,nt,2%[10 µM]
Cc1ccnc2nc(C(=O)Nc3ccc4c(c3)OCO4)nn12,5%[38.3 µM],4%,-3%,4%,-3,-47%
CCC1=C2CC[C@H]3C(=O)N(c4ccccc4)C(=O)[C@H]3[C@H]2[C@@]2(Cc3ccccc3)C(=NCc3ccccc3)OC(=O)N2C1=O,-4%,nt,-4%,-2%,nt,2%
CCCSC1=N/C(=C\c2ccsc2)C(=O)S1,15%[38.3 µM],6%,-5%,0%,6,13%
C[C@@H](CCC(=O)O)C(=O)O,3%,nt,-3%,5%[13.5 µM],nt,0%[10 µM]
N=c1c2c(n(Cc3ccc(Cl)cc3)c3c1CCC3)CCC2,8%[38.3 µM],?,-30%,-3%,0,-74%
O=c1[nH]n(-c2ccc(F)cc2)c2ncccc12,4%[38.3 µM],-4%,18µM*,7%,3,7%
CCCCNC(=S)N1CCN(C(c2ccccc2)c2ccccc2)CC1,8%,?,nt,28µM*,nt,-23%[10 µM]
O=C(NCc1ccc(Cl)cc1)c1ccc(CNc2c(N3CCCC3)c(=O)c2=O)cc1,nt,-14%[9.22 µM],nt,nt,nt,-15%[10 µM]
COc1ccc(NCc2nnc(SCC(=O)N3CCCc4ccccc43)n2C)cc1,14%[38.3 µM],1%,-13%,3.2µM*,8,-30%

# Screening results from PubChem.
